# Measurements from the supplement of paper PMC13094657.
# ± gives the standard deviation of the averaged measurements.
# Legend:
# MDA-MB-231 [1] = assay: cell viability relative to vehicle unstimulated control (fraction); higher = more viable cells; conditions: pre-treatment time: 18 h then 24 h IFNg/TNF
# MDA-MB-231 [2] = assay: kynurenine production, fold change vs DMSO IFNg/TNF control; higher = more kynurenine produced (less inhibition); conditions: pre-treatment time: 18 h then 24 h IFNg/TNF
# How it was run: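 Fold change over cytokine-stimulated vehicle wells on the same plate is the measure used for kynurenine production, averaged across duplicate plates in the first screening round. MDA-MB-231 cells, seeded 24 h beforehand at 7 × 10^4/well in 96-well plates, were pre-treated 18 h with each natural product in 0.1% DMSO and stimulated 24 h at 37°C with IFNγ (1 U/ml) and TNF (6.25 ng/ml). Supernatants were read at 492 nm following trichloroacetic acid and p-dimethylaminobenzaldehyde treatment, against 0–100 μM standards.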
# 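For cell viability relative to vehicle unstimulated control in this document: viability of the cells left after supernatant collection, read with Deep Blue dye added for 4 h, as absorbance at 570 nm minus 600 nm.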
SMILES,cell viability (MDA-MB-231 [1]),kynurenine production (MDA-MB-231 [2])
CC1(C)CC[C@]2(C(=O)O)[C@H](O)C[C@]3(C)C(=CC[C@@H]4[C@@]5(C)CC[C@H](O)[C@@](C)(C=O)[C@@H]5CC[C@]43C)[C@@H]2C1 [Quillaic acid] (compound dose: 10 uM),1.01 ± 0.015,1.11 ± 0.018
O=C(O)C1=CO[C@@H](O[C@@H]2O[C@H](CO)[C@@H](O)[C@H](O)[C@H]2O)[C@@H]2C(CO)=CC[C@H]12 [Geniposidic acid] (compound dose: 10 uM),1.02 ± 0.015,0.715 ± 0.065
C[C@H](CC[C@@H](O[C@@H]1O[C@H](CO[C@@H]2O[C@H](CO)[C@@H](O)[C@H](O)[C@H]2O)[C@@H](O)[C@H](O)[C@H]1O)C(C)(C)O)[C@H]1CC[C@@]2(C)[C@@H]3CC=C4[C@@H](CC[C@H](O[C@@H]5O[C@H](CO)[C@@H](O)[C@H](O)[C@H]5O)C4(C)C)[C@]3(C)[C@H](O)C[C@]12C [Mogroside III] (compound dose: 10 uM),0.857 ± 0.018,0.997 ± 0.13
CC(C)=CCC[C@](C)(O[C@@H]1O[C@H](CO[C@@H]2O[C@H](CO)[C@@H](O)[C@H](O)[C@H]2O)[C@@H](O)[C@H](O)[C@H]1O)[C@H]1CC[C@]2(C)[C@@H]1[C@H](O)C[C@@H]1[C@@]3(C)CC[C@H](O[C@@H]4O[C@H](CO)[C@@H](O)[C@H](O)[C@H]4O[C@@H]4O[C@H](CO)[C@@H](O)[C@H](O)[C@H]4O)C(C)(C)[C@@H]3CC[C@]12C [Ginsenoside Rb1] (compound dose: 10 uM),1.02,1.08 ± 0.11
